Assay results from PubChem BioAssay AID1259341 (Broad Institute, 2017).

target: Caspase recruitment domain-containing protein 9 (Homo sapiens) + E3 ubiquitin-protein ligase TRIM62 (Homo sapiens) (UniProt Q9H257+Q9BVG3); experiment: CARD9/TRIM62 protein interaction inhibitors – cell lysate, HEK293FT lysates, Luminex bead ELISA, primary screen (AID 1259341); conditions: PE fluorescence, hits give low values, concentration not given here;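 further: PE anti-Flag signal of Flag-CARD9 captured by myc-TRIM62 beads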
Sequence (Q9BVG3 whole entry, looked up, the tested form may be a part): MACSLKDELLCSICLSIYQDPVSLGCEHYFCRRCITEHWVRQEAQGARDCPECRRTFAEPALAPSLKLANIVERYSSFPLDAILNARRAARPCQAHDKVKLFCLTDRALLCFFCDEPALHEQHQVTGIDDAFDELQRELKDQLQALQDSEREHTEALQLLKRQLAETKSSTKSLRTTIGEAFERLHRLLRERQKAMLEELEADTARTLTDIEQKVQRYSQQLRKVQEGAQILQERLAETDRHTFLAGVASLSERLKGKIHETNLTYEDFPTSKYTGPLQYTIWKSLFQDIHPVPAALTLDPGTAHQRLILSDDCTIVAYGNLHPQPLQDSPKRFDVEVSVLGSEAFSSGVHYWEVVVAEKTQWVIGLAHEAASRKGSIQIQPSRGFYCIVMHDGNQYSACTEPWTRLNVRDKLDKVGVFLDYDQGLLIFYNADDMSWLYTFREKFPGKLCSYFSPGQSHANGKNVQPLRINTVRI
Sequence (Q9H257 whole entry, looked up, the tested form may be a part): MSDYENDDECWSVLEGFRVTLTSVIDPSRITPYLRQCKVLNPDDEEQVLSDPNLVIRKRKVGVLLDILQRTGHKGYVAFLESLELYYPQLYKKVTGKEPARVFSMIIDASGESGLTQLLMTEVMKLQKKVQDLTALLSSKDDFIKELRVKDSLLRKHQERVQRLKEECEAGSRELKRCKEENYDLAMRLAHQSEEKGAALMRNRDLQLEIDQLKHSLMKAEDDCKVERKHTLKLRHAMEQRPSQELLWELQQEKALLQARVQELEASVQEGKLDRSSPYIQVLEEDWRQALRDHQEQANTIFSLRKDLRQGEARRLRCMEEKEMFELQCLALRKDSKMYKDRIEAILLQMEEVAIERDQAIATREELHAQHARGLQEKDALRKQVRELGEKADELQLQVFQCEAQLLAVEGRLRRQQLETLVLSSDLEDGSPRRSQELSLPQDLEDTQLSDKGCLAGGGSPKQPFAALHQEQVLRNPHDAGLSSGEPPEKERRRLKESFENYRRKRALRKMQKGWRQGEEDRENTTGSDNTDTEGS

Activity change, negative = inhibition, inactive:
O=C(COc1cccnc1[N+](=O)[O-])c1ccc(Cl)s1 -9.96%, CCNc1ncc(C(=O)NCCc2nc3c(s2)CCCC3)cn1 -3.32%, CCCN1CCc2nc(SCc3nc(-c4ccc(OC)cc4OC)oc3C)[nH]c(=O)c2C1 -0.271%, O=C(O)c1cc(-c2ccco2)nc2ccccc12 15.8%, Cc1cc(C(=O)NCc2ccco2)on1 -1%, COCCC(=O)N1CCCC2(CCN(CCN3CCCC3)C2=O)C1 (stereo not given) -7.49%, O=C1CC2(CCN(C(=O)Nc3ccccc3)CC2)CN1Cc1ccc(Cl)cc1 -3.18%, CCc1oc2ccccc2c1C(=O)CCN1CCCCC1 2.4%, O=C(Nc1nccs1)c1cc(-c2ccco2)nc2ccccc12 -0.894%, C[C@H](CO)N1C[C@H](C)[C@@H](CN(C)CC2CCCCC2)OCCCC[C@H](C)Oc2ccc(NS(=O)(=O)c3ccc(Cl)cc3)cc2C1=O 8.08%, O=C(CCCN1C(=O)NC2(CCCC2)C1=O)Nc1ccc(F)cc1 23.8%, COCC(=O)N1CCCC2(CCN(CCN3CCCC3)C2=O)C1 (stereo not given) -5.85%, O=[N+]([O-])c1ccc2cc[nH]c2c1 7.88%, Nc1cc2c(cc1O)CCCC2 -4.6%, CCOc1ccccc1NC(=O)N1CCCC(c2nccn2CCOC)C1 (stereo not given) -5.04%, O=C(NC1CC1)c1cc(-c2ccco2)nc2ccccc12 -6.41%, COc1ccc(S(=O)(=O)Nc2ccc3c(c2)C(=O)N([C@H](C)CO)C[C@H](C)[C@@H](CN(C)C(=O)C2CCCCC2)OCCCC[C@H](C)O3)cc1 -4.07%, O=C(O)C1Oc2cc3ccccc3cc2O1 -13.6%, CCC1c2ccc(C)n2CCN1C(=O)Nc1ccccc1C(=O)OC (stereo not given) 22.8%, COc1ccc(F)c(CN2C[C@H]3CC[C@@H]2CN(Cc2cscn2)C3)c1 -3.76%, O=C(CC1Nc2ccccc2OC1=O)Nc1ccc(Cl)cc1 (stereo not given) 13.8%, N#Cc1sc2nc(-c3ccccc3)cc(-c3ccco3)c2c1N 2.21%, O=C(Nc1nccs1)c1cc(-c2ccccn2)nc2c(Cl)cccc12 -0.831%, CC(=O)c1sc2nc(-c3ccco3)ccc2c1N -8.74%, Cn1nnnc1SCCNCc1ccc(-c2cccc(C(F)(F)F)c2)o1 -0.39%, C[C@H](CO)N1C[C@H](C)[C@H](CN(C)C(=O)C2CCCCC2)OCCCC[C@H](C)Oc2ccc(NS(=O)(=O)c3cccs3)cc2C1=O 6.16%, CCOC(=O)c1[nH]c(Cc2[nH]c(C(=O)OCC)c(C)c2C)c(C)c1C -0.0423%, O=C(Nc1ccc2c(c1)nc1n2CCN(C2CCCCC2)C1)c1ccco1 -2.69%, O=C(O)COc1ccc(-n2cccc2)cc1 -1.45%, COc1ccc(S(=O)(=O)c2ccccc2)cc1NS(=O)(=O)c1cccc(C(=O)O)c1 -0.344%, Nc1ccc2ncccc2c1N 1.19%, Cc1ccsc1[C@@H]1CCN(Cc2ccc(-c3ccn[nH]3)o2)C[C@H]1O 0.0372%, O=C(COC(=O)c1cc(-c2ccco2)nc2ccccc12)NCc1ccccc1 -1.75%, O=C(Cn1cncc1-c1ccc([N+](=O)[O-])cc1)Nc1ccccc1F 4.4%, CC1(C)Cc2c(c(N3CCOCC3)nc3sc(C(=O)NCc4ccco4)c(N)c23)CO1 -2.46%
